# From PubChem
# Many of the other results were omitted from the sample, so hits are more common in it than they were.
# DT40 TDP1 CPT: DT40-hTDP1 cell growth loss with CPT; chicken DT40 Tdp1-/-;hTDP1 cells + 20 nM CPT, ATP luminescence, 48 h; Potency, µM (series often up to 46.2 µM), inactives show top-dose activity change, negative = growth inhibition, hits mostly inhibitors; 420,000 tested, 12% active; AID 686979; also: potency is read from the fitted curve at half-maximal effect; nearly all actives have a fitted effect of over 55% in size
#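 Cell growth measured by CellTiter-Glo luminescence after a minimum 48 h, 37 C compound exposure with 20 nM CPT in Tdp1-knockout DT40 cells stably expressing hTDP1, seeded 400/well; qHTS titration format.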
# IL-1B inflam inh: inflammasome signaling inhibition, IL-1 beta readout; THP-1 LPS/ATP IL-1B secretion, AlphaLISA, 16 h; hits give low values; activity change, % at 57.5 µM; 360,000 tested, 4.7% active; AID 743279; in the data active = activity change below about -50%; inconclusive = mostly about -30% to -49%
#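 THP-1 cells pretreated 1 hr with compounds (up to 57.5 uM final), then stimulated with LPS (250 ng/mL final) plus ATP (1.25 mM final); secreted IL-1B measured by AlphaLISA after 16 hr, decreased signal indicating inhibition.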
# DT40 TDP1 no CPT: qHTS for Inhibitors of human tyrosyl-DNA phosphodiesterase 1 (TDP1): qHTS in cells in absence of CPT; DT40 Tdp1-/- hTDP1 cells, no CPT, ATP luminescence, 48 h; AID 686978, 2013; Potency, µM (highest dose often 46.2 µM), without a hit: at the highest dose activity change, negative = growth inhibition, most hits filed as inhibitors; 420,000 tested, 15% active; also: potency is read from the fitted curve at half-maximal effect; nearly all actives have a fitted effect of over 55% in size
#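 No-CPT arm: Tdp1-/-;hTDP1 DT40 cells (400/well) plus compounds, incubated ≥48 hr at 37 °C. Readout CellTiter-Glo luminescence.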
# ALOX12 inh: ALOX12 (human) lipoxygenase inhibition; AID 1671190; purified 12hLO, xylenol orange hydroperoxide absorbance; 580,000 tested, 1.1% active; P18054; Potency, µM (series often up to 108 µM), without a hit: at the top dose activity change, negative = inhibition, actives largely listed as inhibitors; also: potency is read from the fitted curve at half-maximal effect
# Target sequence (P18054 whole entry, looked up): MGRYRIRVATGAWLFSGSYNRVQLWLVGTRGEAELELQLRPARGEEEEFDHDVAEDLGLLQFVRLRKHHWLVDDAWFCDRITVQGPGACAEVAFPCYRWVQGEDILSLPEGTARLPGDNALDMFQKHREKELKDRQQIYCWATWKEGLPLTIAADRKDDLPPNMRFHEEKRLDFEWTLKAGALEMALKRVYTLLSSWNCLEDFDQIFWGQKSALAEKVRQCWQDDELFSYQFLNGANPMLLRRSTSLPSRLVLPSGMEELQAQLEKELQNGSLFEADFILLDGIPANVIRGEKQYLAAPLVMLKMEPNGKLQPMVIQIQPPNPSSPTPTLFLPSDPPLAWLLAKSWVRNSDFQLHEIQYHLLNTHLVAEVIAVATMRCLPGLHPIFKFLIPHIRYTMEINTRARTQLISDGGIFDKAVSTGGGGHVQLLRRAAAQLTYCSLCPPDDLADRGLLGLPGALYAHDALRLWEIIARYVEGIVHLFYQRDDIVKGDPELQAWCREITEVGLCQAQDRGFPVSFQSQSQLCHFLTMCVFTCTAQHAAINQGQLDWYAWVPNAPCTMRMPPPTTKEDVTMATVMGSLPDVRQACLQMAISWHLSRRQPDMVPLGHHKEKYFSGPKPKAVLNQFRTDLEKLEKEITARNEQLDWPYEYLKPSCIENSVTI
#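 Hydroperoxide product was detected by ferrous iron/xylenol orange as the 573 to 405 nm absorbance ratio. Arachidonic acid at 40 uM (final) was turned over for 30 min at room temperature by 150 nM human 12hLO, pH 7.0 Hepes buffer, after 15 min compound preincubation.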
# HT1080 IDH1KD tx: toxicity to HT-1080 IDH1 knockdown cells (counter line); HT-1080 IDH1 knockdown viability, ATP luminescence, 48 h; Potency, µM (doses to about 46.1 µM), inactives show at the top dose activity, negative = toxicity, hits mostly cytotoxic; 360,000 tested, 2% active; AID 686971;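 also: potency is read from the fitted curve at half-maximal effect; 0% = DMSO wells and -100% = cell-free medium wells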
#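 Using the IDH1-knockdown HT-1080 line run in the same batch and compound series as the NT line, viability after 48 h at 37 °C was determined by CellTiter-Glo luminescence and expressed as % activity.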
# HT1080-NT tox: kills 2HG-producing HT-1080-NT fibrosarcoma cells | Potency, µM (doses to about 46.1 µM), for inactives: top-dose activity, negative = less viability, actives largely listed as cytotoxic | 360,000 tested, 1.6% active | HT-1080-NT fibrosarcoma viability, CellTiter-Glo ATP luminescence, 48 h;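 also: NT is the 2HG producing partner of a matched IDH1 knockdown line; potency is read from the fitted curve at half-maximal effect; 0% = DMSO-treated cells and -100% = media-only wells without cells; nearly all actives have a fitted effect of over 55% in size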
#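 Fibrosarcoma NT cells, 750 per well in 5% FBS RPMI, were exposed to compound for 48 hours. Viability: CellTiter-Glo luminescence.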
# Numbers without * were called inactive; i = inactive; ? = inconclusive; nt = no result given; ! = a repeat was not active; [ ] = another dose, or the depositor's remark. Unless noted, calls follow the shape of the dose curve; as a rule, active = well fitted curve in the direction sought with a large enough effect; inconclusive = small, poorly fitted or top-dose-only effect, or another doubt; inactive = no such curve, though single readings can be large; an effect the other way counts as inactive or inconclusive. Unless noted, % is scaled to controls: 0 for no effect and ±100 for the full control effect.
SMILES,DT40 TDP1 CPT,IL-1B inflam inh,DT40 TDP1 no CPT,ALOX12 inh,HT1080 IDH1KD tx,HT1080-NT tox
Cc1ccc(NC(=O)c2ncc(Cl)c(Cl)c2Cl)cc1C,?,1,?,-2%,8%,5%
Cc1ccc(NC(=O)CN(C)C(=O)Cc2c(Cl)cccc2Cl)cc1,?,1,16µM*,-20%,1%,-14%
Cc1nn(C)c2ncc(NC(=O)CCc3ncc(-c4ccc(F)cc4)o3)cc12,nt,nt,nt,27%,nt,nt
NC(=O)CC(NC(=O)Cc1ccc(Br)cc1)c1ccc(N2CCN(c3ccccn3)CC2)c([N+](=O)[O-])c1 (stereo not drawn),?,29,-16%,?,3%,13%
CCOC(=O)Cc1cc(=O)n2[nH]c(C)c(-c3ccc(Cl)cc3)c2n1,16µM*,51,11µM*,-12%,?,?
COc1ccccc1CNC(=O)c1[nH]c(C)c(C(C)=O)c1C,-24%,27,?,?,8%,0%
O=C(CN1c2ccccc2Sc2ccccc21)N/N=C/c1ccc(Cl)cc1Cl,?,-21,18µM*,0%,19%,-2%
CCC(=O)N1CCc2cc(S(=O)(=O)CCC(=O)NCc3ccco3)ccc21,-102%,32,2.9µM*,14%,?,-24%
O=C(NC(c1ccccc1)c1cnccn1)C1CCN(CCCOc2ccccc2)CC1 (stereo not drawn),-1%,-10,-26%,-5%,15%,0%
COc1ccc(C(=O)NCCn2ccn3nc(-c4ccc(C)c(C)c4)cc3c2=O)cc1,nt,nt,nt,1%,nt,nt
Cc1ccccc1-c1nc(CN2CCC(C(=O)NCCc3ccccc3)CC2)c(C)o1,15µM*,nt,21µM*,0%,nt,nt
COc1ccc(C(C#N)=Cc2ccccc2OC)cc1,6.5µM*,26,5.2µM*,0%,?,?
CCc1ccccc1NC(=S)N=Nc1c(O)n(C)c2ccc(S(=O)(=O)N3CCOCC3)cc12,5.2µM*,0,5.8µM*,1%,-22%,-12%
Cc1nc(NC(=O)/C=C/c2ccco2)sc1C,5.2µM*,22,5.8µM*,-14%,?,-12%
CNC(=O)c1ccc(Cl)c(NC(=O)NC(C)C(C)C)c1 (stereo not drawn),nt,nt,nt,2%,nt,nt
CONC(=O)CC1Sc2ccc(Cl)cc2NC1=O (stereo not drawn),nt,nt,nt,20%,nt,nt
CS(=O)(=O)N1CCCC(C(=O)NCCCN2CCCc3ccccc32)CCNC(=O)CC1 (stereo not drawn),nt,nt,nt,i,nt,nt
COc1ccc(-c2cc(=O)oc3c(C)c(OC(=O)c4cccs4)ccc23)cc1,3.7µM*,-6,?,-4%,-1%,-7%
Fc1ccc(OCc2nnc(-c3ccc(Br)o3)o2)cc1,nt,nt,nt,19%,nt,nt
CCCCCCCCNC1=CC(=O)CC(C)(C)C1,?,13,16µM*,222%,-10%,-16%
COc1ccccc1CN1C[C@@H]2C[C@@H](c3ccccc3C)N3CCC[C@@]23C1=O,?,-19,29µM*,-9%,-9%,-4%
COCCN1C(=O)CS(=O)(=O)C12CCN(C(=O)Cc1cccc(OC)c1)CC2,nt,nt,nt,14%,nt,nt
O=S(=O)(Nc1ccc(C(O)(C(F)(F)F)C(F)(F)F)cc1)c1cccc2cccnc12,16µM*,-12,23µM*,?,?,?
C[C@H](CO)N1C[C@H](C)[C@@H](CN(C)C(=O)Nc2ccc(C(F)(F)F)cc2)Oc2ccc(NS(=O)(=O)c3ccc(F)cc3)cc2C1=O,?,-23,23µM*,?,-18%,-15%
Nc1cccc2c1C(=O)N(C(=O)/C=C/c1cccc(Br)c1)C2=O,10µM*,-75*,23µM*,-23%,?,?
SMILES,DT40 TDP1 CPT,IL-1B inflam inh,DT40 TDP1 no CPT,ALOX12 inh,HT1080 IDH1KD tx,HT1080-NT tox
COc1cccc(-c2cc(C(=O)NN3CCOCC3)c3ccccc3n2)c1,?,0,4.6µM*,18%,13%,5%
COc1ccc(C(=O)CCC(=O)N2CCN(c3cccc(Cl)c3)CC2)cc1,16µM*,-28,23µM*,4%[57.4 µM],-3%,-11%
CCOc1ccc(/C=N/NC(=O)c2ccccc2Cl)cc1CN1CC2CC(C1)c1cccc(=O)n1C2 (stereo not drawn),?,-4,?,1%,-19%,-28%
COc1ccccc1CNc1nc(NCCN2CCNC2=O)c2sccc2n1,18µM*,41,?,3%,-7%,-6%
O=C(N/N=C/c1ccc([N+](=O)[O-])o1)C(O)c1ccccc1 (stereo not drawn),8.2µM*,-7,6.5µM*,0%,-27%,?
COc1ccc(-c2cn3nc(N4CCCC(C(=O)NCc5ccccc5OC)C4)sc3n2)cc1 (stereo not drawn),18µM*,nt,?,-21%,nt,nt
CCOc1ccccc1N(CC)C(=O)Cn1ncc2c1-c1ccccc1OC2,21µM*,nt,16µM*,-22%,nt,nt
C=CCNC(=S)NNC(=O)c1ccc(OCC)cc1,?,3,21µM*,2%,1%,1%
C/C(=N\Nc1ccc([N+](=O)[O-])cc1[N+](=O)[O-])c1ccc(-n2nncc2C(C)(C)C)cc1,21µM*,-12,13µM*,-24%,-3%,-4%
O=C(N/N=C1\CCSc2ccc(F)cc21)c1cccnc1,-10%,-23,-19%,3%,8%,6%
O=C(Cn1c(=O)[nH]c2ccccc2c1=O)N1CCN(Cc2ccc3c(c2)OCO3)CC1,?,7,?,2%,-2%,0%
COc1ccc(CNC(=O)Cn2nc(C(F)(F)F)c(Br)c2C)cc1,-19%,10,?,63%,-3%,-1%
CCOc1ccc(N(CC(=O)NCCSCc2ccc(C)cc2)S(C)(=O)=O)cc1,3%,-2,?,0%,-2%,-6%
COc1ccc(NC(=O)CN2CCCCC2)c([N+](=O)[O-])c1,13µM*,?,13µM*,-22%[57.4 µM],3%,0%
C=CCOc1cccc(NC(=O)c2cccc(OCC)c2)c1,nt,nt,nt,-26%,nt,nt
NC(Cc1ccc(OC(F)(F)F)cc1)C(=O)O (stereo not drawn),nt,nt,nt,-21%,nt,nt
CC(NC(=O)c1ccc([N+](=O)[O-])cc1Cl)C1CC2CCC1C2 (stereo not drawn),?,-23,?,?,-10%,-6%
CCC1(CC)Cc2ccccc2C(N)=C1C#N,21µM*,23,21µM*,147%,-12%,-12%
Cc1ccc2nc(/C(C#N)=C\c3cccc(OCc4ccc(F)cc4)c3)[nH]c2c1,nt,nt,nt,59%,nt,nt
Cc1ccc(C(=O)O)cc1NC(=O)c1ccco1,nt,nt,nt,-23%,nt,nt
